Results from PubChem BioAssay (EPA / NIEHS).
Calls of active or inactive are those of the source. The calls were made as follows: active = hit-call score of the fitted dose curve at least 0.9, where 1 is the maximum; inactive = score below 0.9.

Key:
[1] = BSK_hDFCGF_SRB: Viability Assessment in the BioMAP Diversity Plus: hDFCGF Assay (AID 2283061); conditions: primary human foreskin fibroblasts;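 also: cells exposed to compound for 24 h before the read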
In short: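 Viability was read as total protein: after 10% TCA fixation, wells were stained with 0.1% sulforhodamine B and read at 560 nm. Primary human foreskin fibroblasts were dosed for 24 h, with bidirectional fitting versus DMSO.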

[2] = read-out: TIMP metallopeptidase inhibitor 1 (TIMP1), TIMP1 (gene 7076); experiment: BSK_hDFCGF_TIMP1: BioMAP Diversity Plus: hDFCGF Assay for TIMP metallopeptidase inhibitor 1 (TIMP1) Biomarker Activity (AID 2283062); conditions: primary human foreskin fibroblasts; actives raise or lower the signal
In short: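 TIMP-1 measured by ELISA 24 h after chemical dosing of primary human skin fibroblasts, with gain or loss fitted relative to DMSO. Parallel SRB staining (560 nm) monitored overt cytotoxicity.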

[3] = read-out: Monokine induced gamma interferon (MIG), CXCL9 (gene 4283); experiment: BSK_hDFCGF_MIG: BioMAP Diversity Plus: hDFCGF Assay for Monokine induced gamma interferon (MIG) Biomarker Activity (AID 2283063); conditions: primary human foreskin fibroblasts; actives raise or lower the signal
In short: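 Human primary foreskin fibroblasts in the hDFCGF system, exposed to test chemical for 24 h; MIG measured by ELISA. Bidirectional curve fitting against DMSO negative control as activity baseline.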

[4] = read-out: Matrix Metallopeptidase 1 (MMP1), MMP1 (gene 4312); experiment: BSK_hDFCGF_MMP1: BioMAP Diversity Plus: hDFCGF Assay for Matrix Metallopeptidase 1 (MMP1) Biomarker Activity (AID 2283064); conditions: primary human foreskin fibroblasts; actives raise or lower the signal
In short: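 ELISA read-out of MMP1 from human foreskin fibroblasts (primary skin cells), 24 h post-dose. Gain or loss of signal was fitted bidirectionally versus DMSO negative control; cytotoxicity was checked by SRB in parallel cultures.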

[5] = read-out: Vascular cell adhesion molecule 1 (VCAM1), VCAM1 (gene 7412); experiment: BSK_hDFCGF_VCAM1: BioMAP Diversity Plus: hDFCGF Assay for Vascular cell adhesion molecule 1 (VCAM1) Biomarker Activity (AID 2283065); conditions: primary human foreskin fibroblasts; actives raise or lower the signal;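 as to AC50: VCAM-1 protein level quantified by ELISA after 24 h chemical exposure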
In short: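 ELISA readout of VCAM-1 on human dermal fibroblast primary cultures, 24 h after chemical exposure. Gain or loss of signal fitted in both directions against DMSO baseline.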

[6] = read-out: Plasminogen activator inhibitor-1 (PAI1), SERPINE1 (gene 5054); experiment: BSK_hDFCGF_PAI1: BioMAP Diversity Plus: hDFCGF Assay for Plasminogen activator inhibitor-1 (PAI1) Biomarker Activity (AID 2283066); conditions: primary human foreskin fibroblasts; actives raise or lower the signal
In short: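 ELISA readout of PAI-1 from primary human skin fibroblast cultures, 24 h after compound addition. Gain or loss of signal was fitted bidirectionally against DMSO baseline.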

[7] = read-out: Intercellular Adhesion Molecule 1 (ICAM1), ICAM1 (gene 3383); experiment: BSK_KF3CT_ICAM1: BioMAP Diversity Plus: KF3CT Assay for Intercellular Adhesion Molecule 1 (ICAM1) Biomarker Activity (AID 2283067); conditions: primary human keratinocytes with fibroblasts; actives raise or lower the signal
In short: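 Cell-surface ICAM-1 was measured by ELISA 24 h after dosing primary human skin keratinocytes co-cultured with fibroblasts. Parallel SRB staining tracked overt cytotoxicity. Gain or loss of signal was fitted relative to DMSO.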

[8] = read-out: Interferon-gamma inducible Protein 10 (IP10), CXCL10 (gene 3627); experiment: BSK_KF3CT_IP10: BioMAP Diversity Plus: KF3CT Assay for Interferon-gamma inducible Protein 10 (IP10) Biomarker Activity (AID 2283068); conditions: primary human keratinocytes with fibroblasts; actives raise or lower the signal
In short: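 In a primary skin co-culture of keratinocytes and fibroblasts, IP-10 is quantified by ELISA at 24 h after dosing. SRB staining of parallel wells monitors overt toxicity. Curves are fitted both directions against DMSO.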

[9] = BSK_KF3CT_SRB: Viability Assessment in the BioMAP Diversity Plus: KF3CT Assay (AID 2283069); conditions: primary human keratinocytes with fibroblasts;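 also: total protein by sulforhodamine B staining as a cytotoxicity measure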
In short: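 SRB read-out at 560 nm (0.1% stain, TCA-fixed cells) gauges overt cytotoxicity in a human skin keratinocyte–fibroblast co-culture 24 h post-dosing. Signal change was fitted bidirectionally relative to DMSO control.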

[10] = read-out: Interleukin-1 alpha (IL1a), IL1A (gene 3552); experiment: BSK_KF3CT_IL1a: BioMAP Diversity Plus: KF3CT Assay for Interleukin-1 alpha (IL1a) Biomarker Activity (AID 2283070); conditions: primary human keratinocytes with fibroblasts; actives raise or lower the signal
In short: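 Primary skin co-culture (keratinocytes, foreskin fibroblasts), 24 h exposure; ELISA for IL-1a; bidirectional curve fit vs DMSO.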

[11] = read-out: Transforming growth factor beta 1 (TGFb1), TGFB1 (gene 7040); experiment: BSK_KF3CT_TGFb1: BioMAP Diversity Plus: KF3CT Assay for Transforming growth factor beta 1 (TGFb1) Biomarker Activity (AID 2283072); conditions: primary human keratinocytes with fibroblasts; actives raise or lower the signal
In short: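 Read-out: ELISA for TGF-b1 in keratinocyte/foreskin fibroblast human skin co-culture, 24 h after dosing; bidirectional curve fit vs DMSO baseline; gain or loss of signal scored.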

[12] = read-out: C-C motif chemokine 2 (Homo sapiens) (UniProt P13500); experiment: BSK_KF3CT_MCP1: BioMAP Diversity Plus: KF3CT Assay for Monocyte Chemoattractant Protein 1 (MCP1/CCL2) Biomarker Activity (AID 2283073); conditions: primary human keratinocytes with fibroblasts; actives raise or lower the signal
In short: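 ELISA read-out of MCP-1, 24 h post-dose, in primary human skin keratinocytes co-cultured with fibroblasts. Parallel SRB staining monitors cytotoxicity; changes fitted both directions relative to DMSO.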

[13] = read-out: Matrix Metallopeptidase 9 (MMP9), MMP9 (gene 4318); experiment: BSK_KF3CT_MMP9: BioMAP Diversity Plus: KF3CT Assay for Matrix Metallopeptidase 9 (MMP9) Biomarker Activity (AID 2283074); conditions: primary human keratinocytes with fibroblasts; actives raise or lower the signal;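 as to AC50: MMP9 protein level quantified by ELISA in the co-culture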
In short: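 ELISA read-out of MMP-9 at 24 h post-dosing in a co-culture of human skin keratinocytes and foreskin fibroblasts. Gain or loss of signal was fitted in both directions against DMSO.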

[14] = read-out: urokinase plasminogen activator (uPA), PLAU (gene 5328); experiment: BSK_KF3CT_uPA: BioMAP Diversity Plus: KF3CT Assay for urokinase plasminogen activator (uPA) Biomarker Activity (AID 2283075); conditions: primary human keratinocytes with fibroblasts; actives raise or lower the signal
In short: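 Skin co-culture (keratinocytes + foreskin fibroblasts), human primary; 24 h post-dose; uPA by ELISA; gain/loss fit vs DMSO baseline.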

CD40, CD40 (gene 958) = experiment: BSK_LPS_CD40: BioMAP Diversity Plus: LPS Assay for CD40 Biomarker Activity (AID 2283076); conditions: primary human HUVEC with PBMC; actives raise or lower the signal
In short: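 In the LPS system of human endothelial cells with peripheral blood mononuclear cells, CD40 levels were read by ELISA 24 h post-treatment. Signal changes in either direction were fitted against the DMSO baseline, with parallel SRB protein staining.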

[15] = read-out: E-selectin (Homo sapiens) (UniProt P16581); experiment: BSK_LPS_Eselectin: BioMAP Diversity Plus: LPS Assay for Eselectin Biomarker Activity (AID 2283077); conditions: primary human HUVEC with PBMC; actives raise or lower the signal
In short: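 E-selectin ELISA on LPS-stimulated endothelial cell/PBMC co-cultures, read 24 h post-treatment; gains and losses fitted against DMSO. Parallel SRB staining (0.1% SRB after 10% TCA fixation, 560 nm) flags overt cytotoxicity.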

[16] = read-out: Interleukin-8 (IL8), CXCL8 (gene 3576); experiment: BSK_LPS_IL8: BioMAP Diversity Plus: LPS Assay for Interleukin-8 (IL8) Biomarker Activity (AID 2283078); conditions: primary human HUVEC with PBMC; actives raise or lower the signal
In short: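 ELISA read-out of IL-8 after 24 h chemical treatment of LPS-activated endothelial/PBMC human primary co-cultures. Changes either up or down relative to DMSO; overt cytotoxicity checked by sulforhodamine B staining in parallel wells.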

[17] = read-out: Interleukin-1 alpha (IL1a), IL1A (gene 3552); experiment: BSK_LPS_IL1a: BioMAP Diversity Plus: LPS Assay for Interleukin-1 alpha (IL1a) Biomarker Activity (AID 2283080); conditions: primary human HUVEC with PBMC; actives raise or lower the signal
In short: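 Readout is IL-1a level by ELISA, 24 h post-dose, fitted as gain or loss relative to DMSO. System: LPS-activated human primary co-culture of vascular endothelium and peripheral blood mononuclear cells, with parallel SRB total-protein cytotoxicity.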

[18] = read-out: TIMP metallopeptidase inhibitor 2 (TIMP2), TIMP2 (gene 7077); experiment: BSK_KF3CT_TIMP2: BioMAP Diversity Plus: KF3CT Assay for TIMP metallopeptidase inhibitor 2 (TIMP2) Biomarker Activity (AID 2283071); conditions: primary human keratinocytes with fibroblasts; actives raise or lower the signal
In short: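 ELISA readout of TIMP-2 in keratinocyte plus foreskin fibroblast co-cultures (human skin primary cells), 24 h post-dose. Gain or loss of signal fitted relative to DMSO.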

[19] = BSK_LPS_SRB: Viability Assessment in the BioMAP Diversity Plus: LPS Assay (AID 2283079); conditions: primary human HUVEC with PBMC;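 also: total protein by sulforhodamine B absorbance as a cytotoxicity measure; measured one day after compound addition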
In short: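 SRB viability endpoint: cells fixed with 10% TCA, stained with 0.1% SRB, read at 560 nm, 24 h post-dose. HUVEC/PBMC co-culture; signal change in either direction scored relative to DMSO.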

Measured: AC50

Sequence of E-selectin (Homo sapiens) (P16581 whole entry, looked up): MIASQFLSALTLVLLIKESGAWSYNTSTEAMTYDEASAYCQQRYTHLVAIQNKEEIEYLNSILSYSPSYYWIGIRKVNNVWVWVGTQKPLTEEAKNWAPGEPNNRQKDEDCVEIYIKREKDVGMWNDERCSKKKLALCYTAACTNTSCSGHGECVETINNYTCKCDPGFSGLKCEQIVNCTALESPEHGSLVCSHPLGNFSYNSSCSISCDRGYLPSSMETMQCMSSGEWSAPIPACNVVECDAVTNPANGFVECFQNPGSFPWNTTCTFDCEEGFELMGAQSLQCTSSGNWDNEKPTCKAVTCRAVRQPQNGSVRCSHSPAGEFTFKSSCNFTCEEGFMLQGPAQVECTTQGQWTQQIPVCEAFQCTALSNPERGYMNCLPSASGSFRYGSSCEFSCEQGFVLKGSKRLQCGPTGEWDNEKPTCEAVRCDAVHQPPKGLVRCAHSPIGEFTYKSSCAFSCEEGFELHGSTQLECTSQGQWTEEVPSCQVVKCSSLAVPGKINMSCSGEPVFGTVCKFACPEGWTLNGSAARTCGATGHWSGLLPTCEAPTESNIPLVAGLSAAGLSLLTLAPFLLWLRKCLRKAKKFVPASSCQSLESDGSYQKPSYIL

O=C1OC(c2ccc(O)cc2)(c2ccc(O)cc2)c2ccccc21
active: [5] 31.2 µM | [10] 28.8 µM | [11] 12.6 µM | [13] 29.5 µM | CD40, CD40 (gene 958) 31.5 µM | [16] 20 µM
not listed: [18] | [19]
inactive: all other assays above

O=C(NS(=O)(=O)/C=C/c1cccs1)c1ccc(F)cc1Br
active: [10] 2.09 µM | CD40, CD40 (gene 958) 0.451 µM
not listed: [19]
inactive: all other assays above

Nc1nc(=S)c2[nH]cnc2[nH]1
active: [4] 24.8 µM
not listed: [5]
inactive: all other assays above

Cc1cc(Cc2ccc(N)c(C)c2)ccc1N
not listed: [19]
inactive: all other assays above

NC1CCCCC1
not listed: [19]
inactive: all other assays above

CC(=O)S[C@H](C(=O)N[C@H]1Cc2ccccc2[C@H]2CCC[C@@H](C(=O)O)N2C1=O)C(C)C
not listed: [19]
inactive: all other assays above

O=C(N[C@@H](c1ccccc1)[C@@H]1CCCCN1)c1cccc(C(F)(F)F)c1Cl
inactive: [1] | [2] | [3] | [4] | [5] | [12]
active: [6] 9.69 µM | [7] 30.7 µM | [8] 37.1 µM | [9] 30.3 µM | [18] 12.4 µM | [11] 20 µM | [13] 30.8 µM | [14] 32.5 µM | CD40, CD40 (gene 958) 20 µM | [15] 5.55 µM | [16] 17.9 µM | [19] 23.4 µM | [17] 20 µM

CCc1cc(C2=C(C(=O)O)N(c3ccccc3C(F)(F)F)S(=O)(=O)c3ccccc32)cc2c1OCO2
active: [4] 19.8 µM
not listed: [19]
inactive: all other assays above
